This is a sample that favours compounds with a hit; in the whole collection about 8% have one here.
SW480 rereplic: inducers of DNA re-replication in SW480 colon cancer cells; 340,000 tested, 1.8% active; AID 624297; Potency, µM (doses to about 46.1 µM), without a hit: at the top dose re-replication activation, usual class: activators; SW480 DNA re-replication, Hoechst DNA content imaging, 48 h; also: % of control where 0% means no effect; nearly all actives have a fitted effect of over 55% in size
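First, 250 cells per well were seeded. Next, compound or vehicle (23 nL) was pinned in, plates sat 48 hr at 37 C. Finally Hoechst was added for 40 min before fluorescence scanning.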
KB-3-1 tox: kills parental KB-3-1 adenocarcinoma cells; KB-3-1 viability, CellTiter-Glo ATP luminescence, 72 h; Potency, µM (doses to about 46.1 µM), most hits filed as cytotoxic; 400,000 tested, 1.4% active; AID 1347075; also: % is scaled to controls: 0 for no effect and ±100 for the full control effect; nearly all actives have a fitted effect of over 60% in size
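72 h, 37 °C compound treatment of KB-3-1 parental cells; CellTiter-Glo added, 10 min, luminescence read. Data corrected against DMSO-only plates and normalized before curve fitting.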
HT1080 IDH1KD tx: kills HT-1080 cells with IDH1 knockdown; HT-1080 IDH1 knockdown viability, ATP luminescence, 48 h; 360,000 tested, 2% active; Potency, µM (doses to about 46.1 µM), for the others: top-dose activity, negative = toxicity, hits mostly cytotoxic;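 also: 0% = DMSO wells and -100% = cell-free medium wells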
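IDH1KD HT-1080 cells, 750/well, RPMI + 5% FBS; compound pinned after 2 h settling; 48 h, 37 °C; CellTiter-Glo luminescence; % activity normalised to DMSO and no-cell wells; curves fitted, classed by r2 and efficacy.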
HT1080NT lethal: kills 2HG-producing HT-1080-NT fibrosarcoma cells. Potency, µM (titrated, usually from 46.1 µM), without a hit: at the highest dose activity, negative = less viability, most hits filed as cytotoxic. 360,000 tested, 1.6% active. HT-1080-NT fibrosarcoma viability, CellTiter-Glo ATP luminescence, 48 h;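 also: NT is the 2HG producing partner of a matched IDH1 knockdown line; 0% = DMSO-treated cells and -100% = media-only wells without cells; nearly all actives have a fitted effect of over 55% in size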
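750 cells/well, RPMI + 5% FBS; 2 h settle, compound pin-transfer, 48 h at 37 degrees C. CellTiter-Glo 10 min RT, luminescence. Normalized to DMSO and media-only wells.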
KB-V1 MDR tox: KB-V1 MDR subline cytotoxicity. KB-V1 MDR cells viability, CellTiter-Glo, 72 h. Potency, µM (top dose mostly 46.1 µM), actives largely listed as cytotoxic. 400,000 tested, 3.4% active; also: % is scaled to controls: 0 for no effect and ±100 for the full control effect; nearly all actives have a fitted effect of over 60% in size
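KB-V1 MDR subline cells in DMEM (phenol-red free, 10% FBS) exposed to compounds in qHTS concentration series for 72 h at 37 degrees C. Viability read by CellTiter-Glo luminescence; concentration-effect curves fitted after normalization and correction.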
MCF10A rerep: induces DNA re-replication in MCF 10a normal breast cells; MCF 10A DNA re-replication, Hoechst nuclear intensity, 48 h; Potency, µM (top dose mostly 46.1 µM), inactives show top-dose activity, positive = re-replication, hits mostly activators; 350,000 tested, 2.9% active; AID 624296; also: % of control where 0% means no effect; nearly all actives have a fitted effect of over 50% in size
Starred values were filed as active, the others as inactive; i = inactive; ? = inconclusive; nt = not tested or not shown. Calls follow the shape of the dose curve; as a rule, active = well fitted curve in the direction sought with a large enough effect; inconclusive = small, poorly fitted or top-dose-only effect, or another doubt; inactive = no such curve, though single readings can be large; an effect the other way counts as inactive or inconclusive. Potency is read from the fitted curve at half-maximal effect.

SMILES	SW480 rereplic	KB-3-1 tox	HT1080 IDH1KD tx	HT1080NT lethal	KB-V1 MDR tox	MCF10A rerep
COc1ccccc1/C=N/Nc1cc(C)nc2ccc(C)cc12	2.9%	i	-0.6%	1.1%	i	-2.6%
Cc1ccc(C)c(S(=O)(=O)c2cnc(SCC(=O)Nc3ccc(F)cc3F)[nH]c2=O)c1	nt	i	nt	nt	i	nt
CC1=Nc2cc(C(=O)NCCc3ccc(Cl)cc3)ccc2Sc2c(C)ccc(C)c21	nt	2.59µM*	nt	nt	1.64µM*	nt
CC(C)(C)CC(C)(C)N=C1Nc2ccc(Cl)cc2N[C@]12C[C@H]1CCCC(=O)N3CC[C@@H](C2)[C@@H]13	nt	?	nt	nt	20.6µM*	nt
O=C(CCNC(=O)c1ccc([N+](=O)[O-])cc1)Nc1ccc(S(=O)(=O)N2CCOCC2)cc1	-3.9%	i	-0.9%	1.8%	i	-0.4%
CCOC(=O)c1c(NC(=O)CSc2nc(-c3ccc(OC)cc3)cc(C(F)(F)F)n2)sc(C)c1C	nt	i	nt	nt	i	nt
O=S1(=O)N=C(Oc2ccc(C(F)(F)F)cc2)c2ccccc21	nt	?	nt	nt	i	nt
CCOC(=O)C(=O)NNc1ccc(Cl)cc1	68.8%	i	4.11µM*	3.66µM*	i	?
COc1cccc(N/C(SCc2ccccc2C)=C(/C#N)C(=O)NCc2cccs2)c1	-22.9%	i	-16.5%	-14.2%	5.17µM*	9.9%
Cc1ccnc(N2CCC(C(=O)Nc3ccc4c(c3)CCC4)CC2)n1	-0.4%	i	12.5%	13.6%	i	0.8%
COC(=O)c1cc(OC)c(OC)cc1NC(=O)CN1CCCCC1	-4.1%	i	14.9%	25.7%	16.4µM*	16.4%
CC(=O)c1c(C)[nH]c(C(=O)OCC(=O)Nc2ccc(Cl)cc2[N+](=O)[O-])c1C	-11.2%	i	-27.4%	18.4µM*	?	4.2%
O=C(N/N=C/C1=C(N2CCOCC2)C(=C\c2ccccc2)/CC1)Nc1ccccc1	?	i	7.31µM*	?	i	?
Cc1ccc(-n2c(-c3ccco3)nc3nc4ccccc4nc32)cc1	1.03µM*	i	-17.8%	0.7%	i	?
CCCCOC(=O)CSC1=C(C#N)C(c2ccccc2OCC)C(C#N)C(=O)N1 (stereo not given)	10.3µM*	i	-15.4%	-6.0%	?	?
COc1ccc(/C=C/C(=O)N2CCC(C(N)=O)CC2)cc1S(=O)(=O)N1CCOCC1	-2.0%	i	22.1%	11.9%	i	-0.2%
Cc1cc(N2CCN(C)CC2)nc2ccc(NC(=S)N3CCN(c4ccc(Cl)cc4)CC3)cc12	11.6µM*	i	?	?	i	29.1µM*
COc1ccc(-c2nnc3ccc(SC)nn23)cc1	-3.7%	i	?	-3.5%	14.6µM*	1.8%
CCOc1cc(/C=C2/C(=O)ON=C2C)ccc1OCc1ccccc1F	23.1µM*	i	?	-29.7%	?	?
CN1/C(=C\C(=O)C[n+]2cccc(Br)c2)C(C)(C)c2ccccc21	1.9%	?	-43.1%	-27.8%	i	7.3%
COc1ccc(CCN2CCCC(CN(C)Cc3cc(OC)ccc3OC)C2)cc1 (stereo not given)	-6.8%	i	-27.7%	?	i	0.651µM*
Cn1c(=O)c(C(=O)Nc2ccccn2)c(O)c2ccccc21	2.5%	18.4µM*	-10.6%	-12.0%	2.31µM*	14.0%
O=C(Nc1ccc(F)c(Cl)c1)C1CCCC1	5.8µM*	i	-0.8%	2.5%	i	?
Cc1ccc(C(=O)N/C(=C\c2cccs2)C(=O)NC2CCCCC2)cc1	5.0%	i	-1.7%	-1.4%	18.4µM*	4.4%
Cc1cc(C(=O)NCc2ccccc2C)c2c(C)nn(-c3cccc(F)c3)c2n1	nt	i	nt	nt	i	nt
CN=C1SC(CC(=O)Nc2sc(C)c(C)c2C(=O)OC)C(=O)N1C (stereo not given)	-3.4%	i	-5.3%	7.6%	?	?
